# Data as given in PubChem BioAssay (EPA / NIEHS).
# Inconclusive results are not listed. Activity calls are given as the source filed them. How the source made its calls, unless noted: active means hit-call score of the fitted dose curve at least 0.9, where 1 is the maximum; inactive means score below 0.9.
# Legend:
# [1] = biological target: Oxysterols receptor LXR-alpha (Homo sapiens) (UniProt Q13133); test: ATG_LXRa_TRANS: Attagene TRANS-FACTORIAL HepG2 Assay for human Liver X Receptor alpha (LXRa) (AID 2282980; active means hit-call score of the fitted dose curve at least 0.9, where 1 is the maximum); conditions: HepG2 Attagene TRANS reporter, LXRa transactivation
# Chain of Oxysterols receptor LXR-alpha (Homo sapiens) (Q13133 whole entry, looked up, the tested form may be a part): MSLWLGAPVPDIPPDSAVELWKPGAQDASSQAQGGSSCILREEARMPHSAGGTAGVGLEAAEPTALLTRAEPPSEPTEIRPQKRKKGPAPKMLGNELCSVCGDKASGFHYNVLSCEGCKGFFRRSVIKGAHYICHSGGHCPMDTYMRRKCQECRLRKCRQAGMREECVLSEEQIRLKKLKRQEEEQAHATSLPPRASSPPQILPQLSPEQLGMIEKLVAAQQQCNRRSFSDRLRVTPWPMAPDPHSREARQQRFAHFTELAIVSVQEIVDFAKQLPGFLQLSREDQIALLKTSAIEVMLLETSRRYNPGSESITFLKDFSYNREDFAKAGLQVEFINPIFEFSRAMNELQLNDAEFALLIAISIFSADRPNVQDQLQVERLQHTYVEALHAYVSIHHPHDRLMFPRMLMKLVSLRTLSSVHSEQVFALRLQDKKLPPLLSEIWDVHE
# Procedure, shortened: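 Read-out: reporter transcript levels by RT-PCR plus capillary electrophoresis, fluorescence intensity. Transiently transfected HepG2, exogenous NR-GAL4 chimera, GAL4-UAS reporters; 24 h compound exposure. Activity = increase over DMSO negative control.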
# [2] = ATG_M_32_TRANS: Attagene TRANS-FACTORIAL HepG2 Assay for M32 Transcription Factor (Internal Marker) (AID 2282984; active means hit-call score of the fitted dose curve at least 0.9, where 1 is the maximum); conditions: HepG2 Attagene TRANS M32 internal marker reporter
# Procedure, shortened: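 Internal background reporter in transfected HepG2: after 24 h chemical exposure, RNA reverse-transcribed, reporter cDNA amplified, fluorescently labelled and HpaI-cut, then sized by capillary electrophoresis. Gain of signal fitted against DMSO control.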
# [3] = biological target: Nuclear receptor subfamily 4 group A member 2 (Homo sapiens) (UniProt P43354); test: ATG_NURR1_TRANS: Attagene TRANS-FACTORIAL HepG2 Assay for human Nuclear Receptor Related Protein 1 (NURR1) (AID 2282985; active means hit-call score of the fitted dose curve at least 0.9, where 1 is the maximum); conditions: HepG2 Attagene TRANS reporter, mRNA readout
# Chain of Nuclear receptor subfamily 4 group A member 2 (Homo sapiens) (P43354 whole entry, looked up, the tested form may be a part): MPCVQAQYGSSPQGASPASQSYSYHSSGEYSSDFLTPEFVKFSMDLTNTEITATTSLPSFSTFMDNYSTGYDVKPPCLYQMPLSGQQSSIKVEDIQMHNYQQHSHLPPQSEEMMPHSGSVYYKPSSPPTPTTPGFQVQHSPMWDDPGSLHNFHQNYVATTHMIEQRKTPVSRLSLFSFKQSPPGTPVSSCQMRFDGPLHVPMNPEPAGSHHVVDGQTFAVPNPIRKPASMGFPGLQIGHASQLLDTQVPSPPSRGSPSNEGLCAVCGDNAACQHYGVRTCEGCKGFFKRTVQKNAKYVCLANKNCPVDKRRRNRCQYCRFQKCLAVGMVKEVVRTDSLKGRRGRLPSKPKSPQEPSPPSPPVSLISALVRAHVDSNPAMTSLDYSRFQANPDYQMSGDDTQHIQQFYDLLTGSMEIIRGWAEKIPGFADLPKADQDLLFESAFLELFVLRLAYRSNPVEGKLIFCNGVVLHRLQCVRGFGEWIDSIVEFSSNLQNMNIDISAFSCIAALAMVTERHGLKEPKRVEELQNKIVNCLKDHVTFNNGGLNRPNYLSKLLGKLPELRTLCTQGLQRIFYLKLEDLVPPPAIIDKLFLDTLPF
# Procedure, shortened: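 Reporter transcript induction, measured by RT-PCR with fluorescent labelling, HpaI digestion and capillary electrophoresis, after 24 hr dosing of human HepG2 cells transiently expressing an exogenous NR-Gal4 fusion with GAL4-UAS-driven reporters; DMSO as baseline.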
# [4] = biological target: Nuclear respiratory factor 1 (Homo sapiens) (UniProt Q16656); test: ATG_NRF1_CIS: Attagene CIS-FACTORIAL HepG2 Assay for human Nuclear Respiratory Factor 1 (NRF1) Orphan Gene (AID 2282987); conditions: HepG2 NRF1 cis-element reporter, Attagene multiplex; actives raise or lower the signal
# Chain of Nuclear respiratory factor 1 (Homo sapiens) (Q16656 whole entry, looked up): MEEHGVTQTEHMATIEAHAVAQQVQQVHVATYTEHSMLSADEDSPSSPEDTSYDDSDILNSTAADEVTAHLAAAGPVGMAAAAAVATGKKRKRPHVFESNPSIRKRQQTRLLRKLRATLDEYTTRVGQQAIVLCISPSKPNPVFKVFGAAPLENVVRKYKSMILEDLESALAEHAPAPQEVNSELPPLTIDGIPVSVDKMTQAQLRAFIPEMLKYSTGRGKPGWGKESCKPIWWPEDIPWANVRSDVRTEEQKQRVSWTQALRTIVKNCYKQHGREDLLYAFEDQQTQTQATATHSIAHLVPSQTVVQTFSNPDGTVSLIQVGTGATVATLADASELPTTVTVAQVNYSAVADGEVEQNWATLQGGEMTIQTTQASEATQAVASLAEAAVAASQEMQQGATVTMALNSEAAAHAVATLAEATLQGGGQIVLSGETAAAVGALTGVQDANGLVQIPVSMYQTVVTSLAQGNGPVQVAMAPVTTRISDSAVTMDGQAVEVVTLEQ
# Procedure, shortened: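 Multiplexed cis-reporter assay, HepG2 cells, 24 h treatment. Total RNA → oligo(dT) RT → PCR with reporter-specific primers → 6-FAM primer extension → HpaI cut → CE. Bidirectional fit vs DMSO.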
# [5] = ATG_NFI_CIS: Attagene CIS-FACTORIAL HepG2 Assay for human Nuclear Factor I (NFI) (AID 2282989); conditions: HepG2 cis-regulatory reporter, NFI response element transcription; actives raise or lower the signal
# Procedure, shortened: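 Read-out: reporter mRNA via RT-PCR plus capillary electrophoresis with fluorescence detection. Transiently transfected HepG2 (endogenous TF activity on cis promoters), 24 h compound exposure; gain or loss of signal fitted against DMSO.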
# [6] = ATG_NF_kB_CIS: Attagene CIS-FACTORIAL HepG2 Assay for human Nuclear Factor Kappa B (NF-kB) (AID 2282991); conditions: HepG2 Attagene cis-factorial NF-kB reporter mRNA; actives raise or lower the signal
# Procedure, shortened: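 Transient MRTU transfection of human HepG2 liver cells → 24 h chemical exposure → total RNA, oligo(dT) RT → PCR, 6-FAM primer extension, HpaI digest 2 h 37 C → CE fragment analysis. Bidirectional fitting, DMSO negative control.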
# [7] = ATG_NRF2_ARE_CIS: Attagene CIS-FACTORIAL HepG2 Assay for human Nuclear Factor Erythroid 2 Related Factor 2 (NFR2) response to Antioxidant Response Elements (ARE) (AID 2282992); conditions: HepG2 Attagene ARE/NRF2 reporter, transcription factor activity; actives raise or lower the signal;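 on AC50: reporter mRNA level measured by RT-PCR and capillary electrophoresis fluorescence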
# Procedure, shortened: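 Endogenous transcription factor activity in human liver HepG2 cells is tracked via a cis-element-driven reporter within a multiplexed set. mRNA induction is read by RT-PCR and capillary electrophoresis after 24 h, with DMSO as baseline.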
# [8] = ATG_Oct_MLP_CIS: Attagene CIS-FACTORIAL HepG2 Assay for human Octamer-Binding Transcription Factor (Oct) (AID 2282993); conditions: HepG2 Attagene cis-factorial Oct reporter, mRNA; actives raise or lower the signal
# Procedure, shortened: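 Read-out: reporter mRNA via RT-PCR plus capillary electrophoresis of 6-FAM-labelled fragments. Transiently transfected HepG2, 24 h exposure, endogenous TF activity on cis elements. Gain or loss of signal fitted relative to DMSO.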
# [9] = biological target: Cellular tumor antigen p53 (Homo sapiens) (UniProt P04637); test: ATG_p53_CIS: Attagene CIS-FACTORIAL HepG2 Assay for human p53 Transcription Factor (AID 2282994); conditions: HepG2 p53 cis-element reporter, Attagene mRNA; actives raise or lower the signal
# Chain of Cellular tumor antigen p53 (Homo sapiens) (P04637 whole entry, looked up, the tested form may be a part): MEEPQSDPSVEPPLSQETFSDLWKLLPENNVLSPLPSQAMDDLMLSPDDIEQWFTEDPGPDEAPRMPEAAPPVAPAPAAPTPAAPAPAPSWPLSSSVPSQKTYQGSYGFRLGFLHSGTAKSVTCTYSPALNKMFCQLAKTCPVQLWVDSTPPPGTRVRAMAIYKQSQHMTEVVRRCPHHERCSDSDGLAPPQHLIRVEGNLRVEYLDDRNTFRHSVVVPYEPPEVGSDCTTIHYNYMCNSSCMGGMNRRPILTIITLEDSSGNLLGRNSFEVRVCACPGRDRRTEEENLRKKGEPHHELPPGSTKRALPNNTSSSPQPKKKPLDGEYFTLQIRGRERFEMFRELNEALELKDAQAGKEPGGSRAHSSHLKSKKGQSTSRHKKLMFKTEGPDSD
# Procedure, shortened: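 Steps: transfect HepG2 with multiplexed cis reporter constructs; dose chemicals 24 h; extract RNA, reverse-transcribe, PCR-amplify reporter sequences; FAM-label, HpaI-digest, resolve fragments by CE. Activity fitted both directions relative to DMSO.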
# [10] = BSK_3C_TissueFactor: BioMAP Diversity Plus: 3C Assay for Tissue Factor Biomarker Activity (AID 2282997); conditions: BioMAP 3C HUVEC, tissue factor biomarker readout; actives raise or lower the signal
# Procedure, shortened: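 HUVEC, 3C system, 24 h post-dose; Tissue Factor by ELISA; bidirectional fit vs DMSO baseline.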
# [11] = BSK_3C_uPAR: BioMAP Diversity Plus: 3C Assay for Urokinase-type plasminogen activator receptor (uPAR) Biomarker Activity (AID 2282998); conditions: BioMAP 3C HUVEC, uPAR biomarker ELISA; actives raise or lower the signal
# Procedure, shortened: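 HUVEC primary cells; 24 h post-dose; uPAR by ELISA; gain or loss of signal fitted bidirectionally vs DMSO baseline.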
# [12] = BSK_3C_VCAM1: BioMAP Diversity Plus: 3C Assay for Vascular cell adhesion molecule 1 (VCAM1) Biomarker Activity (AID 2282999); conditions: BioMAP 3C HUVEC, VCAM1 ELISA, cytokine-stimulated; actives raise or lower the signal
# Procedure, shortened: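 Activity fitted in both directions relative to DMSO, with ELISA measurement of the surface marker on primary HUVEC (3C) at 24 h post-treatment; parallel SRB staining (0.1% SRB, TCA-fixed, 560 nm) flagged overt cytotoxicity.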
# [13] = biological target: human Peroxisome Proliferator-activated Receptor delta (PPARd), PPARD (gene 5467) (UniProt Q03181); test: ATG_PPARd_TRANS: Attagene TRANS-FACTORIAL HepG2 Assay for human Peroxisome Proliferator-activated Receptor delta (PPARd) (AID 2283002; active means hit-call score of the fitted dose curve at least 0.9, where 1 is the maximum)
# Chain of human Peroxisome Proliferator-activated Receptor delta (PPARd), PPARD (gene 5467) (Q03181 whole entry, looked up, the tested form may be a part): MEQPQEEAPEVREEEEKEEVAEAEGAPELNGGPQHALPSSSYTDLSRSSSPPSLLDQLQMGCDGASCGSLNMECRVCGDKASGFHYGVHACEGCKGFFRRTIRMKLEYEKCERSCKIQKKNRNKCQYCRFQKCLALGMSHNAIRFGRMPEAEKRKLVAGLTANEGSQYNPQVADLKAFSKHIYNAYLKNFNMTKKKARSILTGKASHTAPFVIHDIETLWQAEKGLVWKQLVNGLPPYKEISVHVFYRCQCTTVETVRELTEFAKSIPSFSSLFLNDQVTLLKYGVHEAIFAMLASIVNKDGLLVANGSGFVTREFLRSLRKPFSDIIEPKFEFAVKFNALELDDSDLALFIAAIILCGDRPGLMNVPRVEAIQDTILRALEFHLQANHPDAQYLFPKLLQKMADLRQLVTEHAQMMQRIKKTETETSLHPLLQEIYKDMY
# Procedure, shortened: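 Read-out is induced reporter mRNA, quantified by RT-PCR with fluorescent labelling and capillary electrophoresis after 24 h dosing. Cells are HepG2 transiently carrying multiple GAL4-UAS reporter units driven by exogenous NR-GAL4 chimeras; DMSO serves as baseline.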
# [14] = biological target: Oxysterols receptor LXR-beta (Homo sapiens) (UniProt P55055); test: ATG_LXRb_TRANS: Attagene TRANS-FACTORIAL HepG2 Assay for human Liver X Receptor beta (LXRb) (AID 2282981; active means hit-call score of the fitted dose curve at least 0.9, where 1 is the maximum); conditions: HepG2 Attagene TRANS GAL4-LXRb reporter, mRNA
# Chain of Oxysterols receptor LXR-beta (Homo sapiens) (P55055 whole entry, looked up, the tested form may be a part): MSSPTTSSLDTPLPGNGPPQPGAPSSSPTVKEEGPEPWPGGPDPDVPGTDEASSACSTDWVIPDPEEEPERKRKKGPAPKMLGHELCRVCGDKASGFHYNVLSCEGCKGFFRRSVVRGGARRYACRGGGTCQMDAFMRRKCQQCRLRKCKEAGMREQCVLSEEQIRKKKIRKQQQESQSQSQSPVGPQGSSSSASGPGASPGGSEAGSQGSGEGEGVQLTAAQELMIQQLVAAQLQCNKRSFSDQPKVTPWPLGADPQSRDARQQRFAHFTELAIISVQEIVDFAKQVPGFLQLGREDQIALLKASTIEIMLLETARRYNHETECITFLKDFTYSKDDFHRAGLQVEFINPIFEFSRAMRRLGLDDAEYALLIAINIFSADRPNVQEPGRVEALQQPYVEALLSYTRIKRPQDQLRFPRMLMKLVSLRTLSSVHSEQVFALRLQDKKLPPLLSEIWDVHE
# Procedure, shortened: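 After 24 h chemical treatment of transfected HepG2 cells carrying exogenous NR-Gal4 chimeras, reporter mRNA was quantified by fluorescent RT-PCR and capillary electrophoresis; activity taken as increase over DMSO controls.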
# [15] = biological target: human Peroxisome Proliferator-activated Receptor alpha (PPARa), PPARA (gene 5465) (UniProt Q07869); test: ATG_PPARa_TRANS: Attagene TRANS-FACTORIAL HepG2 Assay for human Peroxisome Proliferator-activated Receptor alpha (PPARa) (AID 2283001; active means hit-call score of the fitted dose curve at least 0.9, where 1 is the maximum;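 on AC50: potency for gain of reporter signal over DMSO so agonist or activator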)
# Chain of human Peroxisome Proliferator-activated Receptor alpha (PPARa), PPARA (gene 5465) (Q07869 whole entry, looked up, the tested form may be a part): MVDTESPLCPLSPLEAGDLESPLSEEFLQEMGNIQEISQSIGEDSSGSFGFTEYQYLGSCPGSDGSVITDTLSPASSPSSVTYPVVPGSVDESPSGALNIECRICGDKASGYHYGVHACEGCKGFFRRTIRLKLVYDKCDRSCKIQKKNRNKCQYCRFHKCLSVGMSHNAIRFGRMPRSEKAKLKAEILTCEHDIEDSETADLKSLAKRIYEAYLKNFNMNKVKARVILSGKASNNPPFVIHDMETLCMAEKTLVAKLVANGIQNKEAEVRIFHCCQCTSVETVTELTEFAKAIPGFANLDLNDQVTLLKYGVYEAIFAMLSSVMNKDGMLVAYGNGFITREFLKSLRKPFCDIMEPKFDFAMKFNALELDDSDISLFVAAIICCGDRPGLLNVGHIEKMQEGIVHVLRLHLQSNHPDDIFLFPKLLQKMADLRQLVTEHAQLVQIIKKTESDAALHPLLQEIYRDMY
# Procedure, shortened: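 Reporter transcripts quantified by RT-PCR plus capillary electrophoresis after 24 h treatment, fitted upward relative to DMSO. Cells: human HepG2 transiently carrying multiple GAL4-UAS reporter units driven by NR-Gal4 chimeras.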
# [16] = biological target: Transcriptional activator Myb (Homo sapiens) (UniProt P10242); test: ATG_Myb_CIS: Attagene CIS-FACTORIAL HepG2 Assay for human Myeloblastosis (Myb) Proto-Oncogene Transcription Factor (AID 2282986); conditions: HepG2 Attagene CIS-FACTORIAL Myb reporter transcription; actives raise or lower the signal
# Chain of Transcriptional activator Myb (Homo sapiens) (P10242 whole entry, looked up): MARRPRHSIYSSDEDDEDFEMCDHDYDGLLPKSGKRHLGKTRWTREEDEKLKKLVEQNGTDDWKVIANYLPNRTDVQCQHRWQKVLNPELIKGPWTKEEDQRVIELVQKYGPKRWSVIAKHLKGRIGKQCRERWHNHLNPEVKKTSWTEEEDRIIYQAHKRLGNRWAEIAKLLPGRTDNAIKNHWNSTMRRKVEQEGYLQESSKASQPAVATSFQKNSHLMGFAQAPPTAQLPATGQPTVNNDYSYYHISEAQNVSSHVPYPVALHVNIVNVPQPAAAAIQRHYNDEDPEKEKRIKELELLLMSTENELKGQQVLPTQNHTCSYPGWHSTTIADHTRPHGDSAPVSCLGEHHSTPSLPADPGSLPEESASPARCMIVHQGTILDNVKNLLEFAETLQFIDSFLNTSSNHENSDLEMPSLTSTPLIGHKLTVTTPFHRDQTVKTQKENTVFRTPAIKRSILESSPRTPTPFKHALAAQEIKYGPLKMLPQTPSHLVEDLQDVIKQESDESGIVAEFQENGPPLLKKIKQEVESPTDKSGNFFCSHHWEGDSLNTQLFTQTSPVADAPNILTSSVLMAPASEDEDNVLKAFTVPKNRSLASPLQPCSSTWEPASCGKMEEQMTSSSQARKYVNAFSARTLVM
# Procedure, shortened: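 Reporter transcript levels, quantified by fluorescent RT-PCR and capillary electrophoresis, serve as the read-out. Transfected HepG2 cells carrying cis-promoter reporter units are dosed for 24 hours, and curves are fitted bidirectionally against DMSO controls.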
# [17] = biological target: Myc proto-oncogene protein (Homo sapiens) (UniProt P01106); test: ATG_Myc_CIS: Attagene CIS-FACTORIAL HepG2 Assay for human Myelocytomatosis (Myc) Proto-Oncogene Transcription Factor (AID 2282990); conditions: HepG2, Attagene cis-reporter transcription factor activity; actives raise or lower the signal
# Chain of Myc proto-oncogene protein (Homo sapiens) (P01106 whole entry, looked up, the tested form may be a part): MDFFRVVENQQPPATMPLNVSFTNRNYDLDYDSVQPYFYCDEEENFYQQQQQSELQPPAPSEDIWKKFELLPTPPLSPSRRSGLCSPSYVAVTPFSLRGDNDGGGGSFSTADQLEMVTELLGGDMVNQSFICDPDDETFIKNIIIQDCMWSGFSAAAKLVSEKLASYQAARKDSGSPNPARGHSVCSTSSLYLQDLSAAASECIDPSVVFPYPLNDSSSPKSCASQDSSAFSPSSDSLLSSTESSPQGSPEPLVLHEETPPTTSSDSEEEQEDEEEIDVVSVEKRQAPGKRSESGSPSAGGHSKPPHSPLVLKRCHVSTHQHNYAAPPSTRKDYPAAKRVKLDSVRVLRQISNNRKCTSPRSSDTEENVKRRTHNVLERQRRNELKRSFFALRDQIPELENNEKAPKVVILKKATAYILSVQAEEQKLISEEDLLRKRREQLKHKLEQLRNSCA
# Procedure, shortened: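 After 24 h chemical treatment of HepG2 cells carrying multiplexed cis-regulated reporter constructs, reporter transcripts quantified by RT-PCR and capillary electrophoresis of fluorescent fragments. Gain or loss fitted against DMSO baseline.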
# [18] = BSK_4H_Eotaxin3: BioMAP Diversity Plus: 4H Assay for Eotaxin 3 Biomarker Activity (AID 2283000); conditions: primary human endothelial cells (HUVEC); actives raise or lower the signal;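 on outcome: CCL26 protein level quantified by ELISA in parallel with SRB cytotoxicity check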
# Procedure, shortened: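 Readout is Eotaxin-3 (CCL26) level by ELISA in primary human umbilical vein endothelial cells harvested 24 h after chemical exposure; activity fitted in both directions against DMSO control.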
# [19] = ATG_M_06_TRANS: Attagene TRANS-FACTORIAL HepG2 Assay for M06 Transcription Factor (Internal Marker) (AID 2282983; active means hit-call score of the fitted dose curve at least 0.9, where 1 is the maximum); conditions: HepG2 Attagene TRANS M06 internal marker reporter
# Procedure, shortened: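 Read-out: fluorescent reporter cDNA fragments resolved by capillary electrophoresis after RT-PCR and HpaI cut. Source cells were HepG2 carrying transfected multi-reporter GAL4 constructs, dosed 24 h. Increase over DMSO control analysed.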
structure (smiles),measurement,setting,value
O=C(CCCCCCCCc1cccnc1)N1CCC(C=C(c2ccccc2)c2ccccc2)CC1,outcome,[1],inactive
same,outcome,[2],inactive
same,outcome,[3],inactive
same,outcome,[4],inactive
same,outcome,[5],inactive
same,outcome,[6],inactive
same,AC50,[7],4.68 µM (active)
same,AC50,[8],8.91 µM (active)
same,AC50,[9],19.3 µM (active)
same,AC50,[10],8.68 µM (active)
same,AC50,[11],7.01 µM (active)
same,AC50,[12],14.3 µM (active)
same,outcome,[13],inactive
Cn1cnc([N+](=O)[O-])c1Sc1ncnc2nc[nH]c12,outcome,[1],inactive
same,outcome,[14],inactive
same,outcome,[4],inactive
same,outcome,[5],inactive
same,outcome,[6],inactive
same,AC50,[7],29.5 µM (active)
same,outcome,[8],inactive
same,outcome,[9],inactive
same,outcome,[10],inactive
same,outcome,[11],inactive
same,outcome,[12],inactive
same,AC50,[15],26.4 µM (active)
same,outcome,[13],inactive
O=c1n(CC2CO2)c(=O)n(CC2CO2)c(=O)n1CC1CO1 (centres undefined),outcome,[1],inactive
same,outcome,[14],inactive
same,outcome,[3],inactive
same,outcome,[16],inactive
same,outcome,[4],inactive
same,AC50,[5],47 µM (active)
same,AC50,[17],58.4 µM (active)
same,AC50,[6],31.7 µM (active)
same,AC50,[7],7.56 µM (active)
same,AC50,[8],48.5 µM (active)
same,AC50,[9],24.7 µM (active)
same,AC50,[10],11.3 µM (active)
same,AC50,[11],20 µM (active)
same,AC50,[12],26.3 µM (active)
same,AC50,[18],23.2 µM (active)
same,outcome,[15],inactive
same,outcome,[13],inactive
O=C1CCC(N2C(=O)c3ccccc3C2=O)C(=O)N1 (centres undefined),outcome,[1],inactive
same,outcome,[2],inactive
same,outcome,[3],inactive
same,outcome,[4],inactive
same,outcome,[5],inactive
same,outcome,[6],inactive
same,outcome,[7],inactive
same,outcome,[8],inactive
same,outcome,[9],inactive
same,outcome,[10],inactive
same,outcome,[11],inactive
same,outcome,[12],inactive
same,outcome,[18],inactive
same,outcome,[13],inactive
Cn1c(=O)c2c(ncn2C)n(C)c1=O,outcome,[2],inactive
same,outcome,[3],inactive
same,outcome,[16],inactive
same,outcome,[4],inactive
same,outcome,[5],inactive
same,outcome,[7],inactive
same,outcome,[8],inactive
same,outcome,[9],inactive
same,outcome,[10],inactive
same,outcome,[11],inactive
same,outcome,[12],inactive
CC[C@H]1OC(=O)[C@H](C)[C@@H](O[C@H]2C[C@@](C)(OC)[C@@H](O)[C@H](C)O2)[C@H](C)[C@@H](O[C@@H]2O[C@H](C)C[C@H](N(C)C)[C@H]2O)[C@](C)(O)C[C@@H](C)C(=O)[C@H](C)[C@@H](O)[C@]1(C)O,outcome,[14],inactive
same,outcome,[2],inactive
same,outcome,[4],inactive
same,outcome,[5],inactive
same,outcome,[6],inactive
same,outcome,[7],inactive
same,outcome,[8],inactive
same,outcome,[9],inactive
same,outcome,[10],inactive
same,outcome,[11],inactive
same,outcome,[12],inactive
same,outcome,[18],inactive
same,outcome,[15],inactive
CCCC(=O)OCC,outcome,[3],inactive
same,outcome,[16],inactive
same,outcome,[4],inactive
same,outcome,[5],inactive
same,outcome,[17],inactive
same,outcome,[7],inactive
same,outcome,[8],inactive
same,outcome,[9],inactive
same,outcome,[10],inactive
same,outcome,[11],inactive
same,outcome,[12],inactive
same,outcome,[18],inactive
CC1=CC(=O)CC(C)(C)C1,outcome,[19],inactive
same,outcome,[16],inactive
same,outcome,[4],inactive
same,outcome,[5],inactive
same,outcome,[17],inactive
same,outcome,[7],inactive
same,outcome,[8],inactive
same,outcome,[9],inactive
same,outcome,[10],inactive
same,outcome,[11],inactive
same,outcome,[12],inactive
